Inconclusive results are not listed. Where a structure was tested more than once in an assay, its records may differ in their call. Activity calls are given as the source filed them. Unless noted, the call rests on the fitted dose curve.
Experiments:
[1] = qHTS assay for small molecule agonists of the p53 signaling pathway (AID 651631); further: on the % scale 0 is the no-effect control and ±100 the full control effect; nearly all actives have a fitted effect of over 15% in size
In short: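 HCT-116 cells carrying a stable p53 response element–beta-lactamase reporter were plated, rested 5 h at 37 °C, then exposed to compound in DMSO for 16 h at 37 °C; reporter activity was read as FRET substrate fluorescence after 2 h at room temperature.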

Aromatase (Homo sapiens) = Aromatase (Homo sapiens) (UniProt P11511); experiment: qHTS assay to identify aromatase inhibitors (AID 743083; active means well fitted curve in the direction sought with a large enough effect in the repeat runs; an effect the other way counts as inactive or inconclusive; further: potency means the concentration at half of the fitted maximal effect; nearly all actives have a fitted effect of over 55% in size)
[2] = qHTS assay to identify small molecule agonists of the estrogen related receptor signaling pathway with the pleiotropic PPARgamma coactivator (PGC) from Tox21 10K library (AID 1224842; active means well fitted curve in the direction sought with a large enough effect in the repeat runs; an effect the other way counts as inactive or inconclusive; further: potency means the concentration at half of the fitted maximal effect; nearly all actives have a fitted effect of over 15% in size)
In short: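 PGC/ERR reporter cells (NTP line) were seeded 2,000 per well, rested 6 h at 37 C/5% CO2, then pin-dosed with compounds in DMSO for 18 h at 37 C; luciferase read by One-Glo luminescence after 30 min at room temperature.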

[3] = qHTS assay to identify small molecule agonists of the estrogen related receptor (ERR) signaling pathway from Tox21 library (AID 1224849); details: ERR reporter cell line, ONE-Glo luciferase, 18 h; at 92.4 µM (top of the series) unless noted; further: on the % scale 0 is the no-effect control and ±100 the full control effect; nearly all actives have a fitted effect of over 15% in size
In short: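 Reporter cells (ERR, NTP source) treated with Tox21 10K compounds 18 h, 37 C. Readout: ONE-Glo luminescence, 30 min RT.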

[4] = Caspase-3/7 induction in HepG2 cells by small molecules, qHTS assay (AID 1346978; active means well fitted curve in the direction sought with a large enough effect in the repeat runs; an effect the other way counts as inactive or inconclusive; further: on the % scale 0 is the no-effect control and ±100 the full control effect; nearly all actives have a fitted effect of over 15% in size)
In short: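 Wild-type HepG2 cells (2,000/well) were settled 5 h at 37 C, 5% CO2, then exposed to compounds in DMSO for 17 h. Caspase-3/7 activity was read by luminescence 30 min after adding Caspase-Glo 3/7 reagent at room temperature.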

[5] = target: Acetylcholinesterase (Homo sapiens) (UniProt P22303); experiment: Acetylcholinesterase (AChE) small molecule antagonists: colormetric cell-based qHTS assay (AID 1347395); further: nearly all actives have a fitted effect of over 30% in size; further: potency means the concentration at half of the fitted maximal effect
In short: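 SH-SY5Y cells, plated overnight at 37 C, were exposed to compounds for 30 min at 37 C and 5% CO2. Acetylthiocholine plus DTNB was then added, and thiocholine from endogenous AChE was quantified colorimetrically after 90 min at 37 C.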

[6] = target: Acetylcholinesterase (Homo sapiens) (UniProt P22303); experiment: Acetylcholinesterase (AChE) small molecule antagonists: enzyme-based qHTS assay (AID 1347397); details: Potency: AChE enzyme activity inhibition; outcome: AChE enzyme activity inhibition; further: on the % scale 0 is the no-effect control and ±100 the full control effect; nearly all actives have a fitted effect of over 55% in size
In short: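 Tox21 library chemicals are tested in qHTS format against recombinant human AChE. The enzyme, dispensed at 50 mU/mL, sits with compound for 30 min at room temperature. A DTNB–acetylthiocholine cocktail follows, and colour is read after 10 min.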

[7] = target: Acetylcholinesterase (Homo sapiens) (UniProt P22303); experiment: Acetylcholinesterase (AChE) small molecule antagonists: fluorescence cell-based qHTS assay (AID 1347398); details: Potency: AChE activity; outcome: AChE activity; further: on the % scale 0 is the no-effect control and ±100 the full control effect; nearly all actives have a fitted effect of over 50% in size
In short: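 Cellular AChE inhibition: SH-SY5Y cells treated with test chemical for 30 min at 37 C, then acetylthiocholine hydrolysis followed over 40 min at room temperature via thiocholine-reactive Thiolite Green fluorescence (490/520 nm).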

[8] = target: Acetylcholinesterase (Homo sapiens) (UniProt P22303); experiment: Acetylcholinesterase (AChE) small molecule antagonists: enzyme-based qHTS assay with human liver microsomes (AID 1347399); details: Potency: qHTS inhibition; outcome: qHTS inhibition; further: on the % scale 0 is the no-effect control and ±100 the full control effect; nearly all actives have a fitted effect of over 60% in size
In short: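 Recombinant human AChE (50 mU/mL in the enzyme mix) and human liver microsomes (0.25 mg/mL final) were preincubated with compound and NADPH (0.25 mg/mL final) for 30 min at 37 C. Acetylthiocholine/DTNB was then added; thiocholine was read colorimetrically after 10 min at room temperature.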

Chain of Acetylcholinesterase (Homo sapiens) (P22303 whole entry, looked up): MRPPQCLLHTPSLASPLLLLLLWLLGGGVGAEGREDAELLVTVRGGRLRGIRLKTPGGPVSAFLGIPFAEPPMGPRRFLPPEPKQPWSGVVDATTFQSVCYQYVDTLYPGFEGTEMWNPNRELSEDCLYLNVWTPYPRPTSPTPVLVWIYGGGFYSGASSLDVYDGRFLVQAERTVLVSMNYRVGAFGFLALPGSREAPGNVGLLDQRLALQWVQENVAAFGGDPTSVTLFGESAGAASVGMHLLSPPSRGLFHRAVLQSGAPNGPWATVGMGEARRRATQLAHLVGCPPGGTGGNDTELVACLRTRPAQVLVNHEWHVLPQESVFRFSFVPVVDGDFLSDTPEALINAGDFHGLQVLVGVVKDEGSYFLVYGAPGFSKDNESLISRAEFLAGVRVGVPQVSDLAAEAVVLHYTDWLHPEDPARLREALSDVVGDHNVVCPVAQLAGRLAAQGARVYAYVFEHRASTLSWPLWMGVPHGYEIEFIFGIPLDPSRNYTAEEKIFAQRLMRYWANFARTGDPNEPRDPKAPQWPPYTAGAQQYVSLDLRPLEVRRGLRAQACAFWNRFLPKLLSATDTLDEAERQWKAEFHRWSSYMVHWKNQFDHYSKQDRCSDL
Chain of Aromatase (Homo sapiens) (P11511 whole entry, looked up): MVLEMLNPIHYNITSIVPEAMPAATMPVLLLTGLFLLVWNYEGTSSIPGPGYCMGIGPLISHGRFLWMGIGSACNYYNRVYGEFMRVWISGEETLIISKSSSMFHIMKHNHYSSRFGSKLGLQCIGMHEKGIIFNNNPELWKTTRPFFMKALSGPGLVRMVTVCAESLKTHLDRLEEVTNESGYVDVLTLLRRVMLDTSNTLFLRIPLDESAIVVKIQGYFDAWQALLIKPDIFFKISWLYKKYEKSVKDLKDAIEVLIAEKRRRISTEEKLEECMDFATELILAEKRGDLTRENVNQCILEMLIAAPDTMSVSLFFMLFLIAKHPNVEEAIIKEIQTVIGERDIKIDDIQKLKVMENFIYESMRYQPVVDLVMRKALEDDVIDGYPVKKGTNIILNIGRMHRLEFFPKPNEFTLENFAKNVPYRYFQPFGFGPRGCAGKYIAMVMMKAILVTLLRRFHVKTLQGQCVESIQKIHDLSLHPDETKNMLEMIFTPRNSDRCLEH

NC(=Nc1ccccc1)Nc1ccccc1
active: Potency (Aromatase (Homo sapiens)) 23.7 µM | Potency [2] 12.2 µM | activity change, positive = activation [3] 17.6%
63.3 µM (active) and inactive: Potency [5]
inactive: Potency [1] | Potency [4] | Potency [6] | Potency [7] | Potency [8]

From PubChem BioAssay (Tox21)
